“And” between values parts separate entries of the source, which are not always exact repeats. Equal values may be shown once. In all, about 5,500 compounds went through this assay and about 2,000 (36%) were called active. Not shown: some 18% with an inconclusive outcome. No stated cut-off is given here; in the data, active means normalized growth mostly below about 0.91 (no sharp cut-off); inconclusive means no clear call, values can overlap the other calls; inactive means mostly above about 0.92. Some of the results follow. A structure can be active in one record and inactive in another.
Experiment: chemical genetic growth profiling, strain panel (AID 1159580);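 further: tested at 20 µM; growth read once vehicle control cultures reached saturation at 30 °C; 1 = growth at the plate median or of vehicle wells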
Details: S. cerevisiae deletion strains, growth OD

Measured: normalized growth

CN1CCN(CCCN2c3ccccc3Sc3ccc(Cl)cc32)CC1
0.216 (active) and 1.03 (inactive): locus YAL013W, strain DEP1, stronger effect = lower value
active: locus YAL021C, strain ccr4, stronger effect = lower value 0.706 | locus YAL026C, strain drs2, stronger effect = lower value 0.0669 | locus YAL030W, strain snc1, stronger effect = lower value 0.922 | locus YBL061C, strain skt5, stronger effect = lower value 0.888 | locus YBR009C, strain hhf1, stronger effect = lower value 0.8 | locus YBR021W, strain FUR4, stronger effect = lower value 0.413 | locus YBR023C, strain chs3, stronger effect = lower value 0.868 | locus YBR231C, strain swc5, stronger effect = lower value 0.663 | locus YCL011C, strain gbp2, stronger effect = lower value 0.772 | locus YCR088W, strain abp1, stronger effect = lower value 0.831 | locus YDL035C, strain GPR1, stronger effect = lower value 0.214 | locus YDL074C, strain BRE1, stronger effect = lower value 0.296 | locus YDL192W, strain arf1, stronger effect = lower value 0.0937 | locus YDR069C, strain doa4, stronger effect = lower value 0.804 | locus YDR137W, strain rgp1, stronger effect = lower value 1.26 [resistant] | locus YDR150W, strain NUM1, stronger effect = lower value 0.563 | locus YDR162C, strain NBP2, stronger effect = lower value 0.0524 | locus YDR195W, strain ref2 1.15 [resistant] | locus YDR318W, strain mcm21, stronger effect = lower value 0.91 | locus YDR388W, stronger effect = lower value 0.805 | locus YDR502C, strain sam2, stronger effect = lower value 0.39 | locus YEL003W, strain gim4, stronger effect = lower value 0.832 | locus YEL061C, strain CIN8, stronger effect = lower value 0.664 | locus YER015W, strain faa2, stronger effect = lower value 0.556 | locus YER155C, strain BEM2 (second series), stronger effect = lower value 0.861 | locus YER167W, strain BCK2, stronger effect = lower value 0.858 | locus YFR010W, strain ubp6, stronger effect = lower value 0.734 | locus YGL086W, strain mad1, stronger effect = lower value 0.61 | locus YGL173C, strain kem1, stronger effect = lower value 0.874 | locus YGR078C, strain PAC10, stronger effect = lower value 0.594 | locus YGR135W, strain pre9, stronger effect = lower value 0.544 | locus YGR252W, strain gcn5, stronger effect = lower value 0.309 | locus YHR027C, strain rpn1, stronger effect = lower value 0.594 | locus YHR142W, strain chs7, stronger effect = lower value 0.854 | locus YHR200W, strain rpn10, stronger effect = lower value 0.869 | locus YIL066C, strain RNR3, stronger effect = lower value 0.793 | locus YJL095W, strain BCK1 (second series), stronger effect = lower value 0.919 | locus YJL129C, strain trk1, stronger effect = lower value 0.83 | locus YJL164C, strain tpk1, stronger effect = lower value 0.878 | locus YJL166W, strain qcr8, stronger effect = lower value 0.809 | locus YJL187C, strain SWE1 (second series), stronger effect = lower value 0.85 | locus YJR043C, strain POL32, stronger effect = lower value 0.247 | locus YJR075W, strain HOC1, stronger effect = lower value 0.131
0.065 (active) and 1.02 (inactive): locus YGR229C, strain SMI1, stronger effect = lower value
inactive: locus YAL040C, strain CLN3, stronger effect = lower value 0.97 | locus YBR171W, strain sec66, stronger effect = lower value 0.987 | locus YBR229C, strain ROT2, stronger effect = lower value 1 | locus YCL016C, strain dcc1, stronger effect = lower value 0.938 | locus YCL029C, strain bik1, stronger effect = lower value 1.03 | locus YCL061C, strain MRC1 (second series), stronger effect = lower value 0.997 | locus YCL069W, strain vba3, stronger effect = lower value 0.966 | locus YDL005C, strain med2, stronger effect = lower value 1 | locus YDL040C, strain nat1, stronger effect = lower value 0.964 | locus YDL101C, strain DUN1, stronger effect = lower value 0.965 | locus YDL134C, strain PPH21, stronger effect = lower value 0.982 | locus YDL185W, strain tfp1, stronger effect = lower value 0.964 | locus YDR001C, strain nth1, stronger effect = lower value 0.993 | locus YDR101C, strain arx1, stronger effect = lower value 0.929 | locus YDR159W, strain sac3, stronger effect = lower value 0.974 | locus YDR297W, strain sur2, stronger effect = lower value 0.968 | locus YDR334W, strain swr1, stronger effect = lower value 0.94 | locus YDR335W, strain msn5, stronger effect = lower value 0.96 | locus YDR363W, strain ESC2, stronger effect = lower value 0.891 | locus YDR392W, strain spt3, stronger effect = lower value 0.954 | locus YEL037C, strain rad23, stronger effect = lower value 0.963 | locus YEL061C, strain CIN8 (second series), stronger effect = lower value 0.986 | locus YER002W, strain NOP16, stronger effect = lower value 1 | locus YER016W, strain bim1, stronger effect = lower value 0.972 | locus YER110C, stronger effect = lower value 1.02 | locus YER111C, strain swi4, stronger effect = lower value 0.993 | locus YER155C, strain BEM2, stronger effect = lower value 1.04 | locus YGL078C, strain dbp3, stronger effect = lower value 0.966 | locus YGL167C, strain pmr1, stronger effect = lower value 0.947 | locus YGL227W, strain vid30, stronger effect = lower value 0.997 | locus YGL240W, strain doc1, stronger effect = lower value 1.01 | locus YGL248W, strain PDE1, stronger effect = lower value 0.99 | locus YGL253W, strain hxk2, stronger effect = lower value 0.927 | locus YHR013C, strain ard1, stronger effect = lower value 0.872 | locus YHR079C, strain IRE1 (second series), stronger effect = lower value 0.969 | locus YHR079C, strain IRE1, stronger effect = lower value 1 | locus YHR094C, strain hxt1, stronger effect = lower value 1 | locus YHR129C, strain ARP1, stronger effect = lower value 0.932 | locus YIL073C, strain SPO22, stronger effect = lower value 0.854 | locus YIL125W, strain kgd1, stronger effect = lower value 0.958 | locus YIR030C, strain dcg1, stronger effect = lower value 1 | locus YJL092W, strain hpr5, stronger effect = lower value 0.942 | locus YJL115W, strain asf1, stronger effect = lower value 0.99 | locus YJL134W, strain LCB3, stronger effect = lower value 0.991 | locus YJL154C, strain vps35, stronger effect = lower value 0.982 | locus YJL168C, strain set2, stronger effect = lower value 1.01 | locus YJR066W, strain TOR1, stronger effect = lower value 0.968
0.465 (active) and 1.02 (inactive): locus YHR030C, strain SLT2, stronger effect = lower value
0.494 (active) and 1.04 (inactive): locus YJL095W, strain BCK1, stronger effect = lower value
